Experimental data: PubChem BioAssay (Tox21)
“And” between values parts separate entries of the source, which are not always exact repeats. Identical values can stand only once. Results filed as inconclusive are left out. Entries that show only a call come without a potency. The source made the active and inactive calls. The call rests on the fitted dose curve.

target: Acetylcholinesterase (Homo sapiens) (UniProt P22303); test: Acetylcholinesterase (AChE) small molecule antagonists: colormetric cell-based qHTS assay (AID 1347395); conditions: SH-SY5Y cells AChE activity, colorimetric (Ellman); series mostly up to 115 µM; further: nearly all actives have a fitted effect of over 30% in size
Sequence (P22303 whole entry, looked up): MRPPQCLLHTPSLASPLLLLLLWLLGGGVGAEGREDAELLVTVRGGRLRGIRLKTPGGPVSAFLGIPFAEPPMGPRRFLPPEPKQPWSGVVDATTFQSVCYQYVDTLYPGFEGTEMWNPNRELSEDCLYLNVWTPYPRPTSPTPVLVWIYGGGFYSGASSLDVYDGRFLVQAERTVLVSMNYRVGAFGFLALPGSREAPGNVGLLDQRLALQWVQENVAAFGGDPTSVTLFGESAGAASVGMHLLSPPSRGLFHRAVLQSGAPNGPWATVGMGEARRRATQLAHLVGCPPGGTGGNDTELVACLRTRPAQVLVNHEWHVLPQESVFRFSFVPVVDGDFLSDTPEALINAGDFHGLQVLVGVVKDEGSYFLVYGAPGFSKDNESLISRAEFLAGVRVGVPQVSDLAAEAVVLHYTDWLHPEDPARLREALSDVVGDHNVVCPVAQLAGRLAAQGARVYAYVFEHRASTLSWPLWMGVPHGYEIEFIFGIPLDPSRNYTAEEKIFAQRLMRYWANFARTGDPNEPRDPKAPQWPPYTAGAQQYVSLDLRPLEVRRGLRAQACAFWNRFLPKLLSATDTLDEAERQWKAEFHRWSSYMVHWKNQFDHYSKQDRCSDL
Summary of the method: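 After overnight attachment at 37 C, SH-SY5Y cells get 30 min compound exposure; detection cocktail (acetylthiocholine, DTNB) then incubates 90 min at 37 C, and absorbance reflects AChE-generated thiocholine.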
Potency means the concentration at half of the fitted maximal effect.

Row | Structure (SMILES) | Potency
1 | O=C(O)c1ccccc1C(=O)Nc1cccc2ccccc12 | inactive
2 | CNC(C)Cc1ccccc1OC (stereo not given) | inactive
3 | COC(=O)C(C)N(C(=O)Cc1ccccc1)c1c(C)cccc1C (stereo not given) | inactive
4 | CC(C)=CCOc1c2occc2cc2ccc(=O)oc12 | inactive
5 | CCCCNP(N)(N)=S | inactive
6 | COC(=O)C(Br)CBr (stereo not given) | inactive
7 | Cc1ccc2ccccc2c1 | inactive
8 | COC(C)(C)CCC[C@H](C)C/C=C/C(C)=C/C(=O)OC(C)C | inactive
9 | COC(N)=O | inactive
10 | CCCC(=O)Cl | inactive
11 | NC(=O)CI | inactive
12 | CCBr | inactive
13 | NNC(=O)c1cccnc1 | inactive
14 | Cc1cc(=O)[nH]o1 | inactive
15 | N#CCc1ccccc1 | inactive
16 | CC(Cl)Cl | inactive
17 | CCCN(CCCl)c1c([N+](=O)[O-])cc(C(F)(F)F)cc1[N+](=O)[O-] | inactive
18 | COc1cc(CC(C)N)cc2c1OCO2 (stereo not given) | inactive

Row | Structure (SMILES) | Potency
19 | CCOP(=O)(OCC)SCCSCC | 3.4 µM (active) and 7.96 µM (active)
20 | CCCCCCC#N | inactive
21 | CC(C)(C)C(O)C(Oc1ccc(Cl)cc1)n1cncn1 (stereo not given) | inactive
22 | NC(=O)C(Cl)(Cl)Cl | inactive
23 | Brc1ccc(Oc2ccccc2)cc1 | inactive
24 | CCOP(O)OCC | inactive
25 | Cc1ccc(N)cc1C | inactive
26 | O=C(NC(=O)c1c(F)cccc1F)Nc1cc(Cl)c(Oc2ncc(C(F)(F)F)cc2Cl)c(Cl)c1 | inactive
27 | CCCN(CC1CC1)c1c([N+](=O)[O-])cc(C(F)(F)F)cc1[N+](=O)[O-] | inactive
28 | C=CCC1([C@H](C)CCC)C(=O)NC(=O)NC1=O | inactive
29 | CCCCCCCCCCOC(=O)c1ccccc1C(=O)OCCCCCCCCCC | inactive
30 | O=NN1CCCCCC1 | inactive
31 | C=CCCl | inactive
32 | IC(I)=C(I)I | inactive
33 | CC1(C)[C@H](C=C(Cl)Cl)[C@@H]1C(=O)O[C@@H](C#N)c1cccc(Oc2ccccc2)c1 | inactive
34 | C=CC(=O)OC(C)(C)C | inactive
35 | CCOP(=S)(OCC)Oc1nc(Cl)c(Cl)cc1Cl | 35.7 µM (active) and 35.6 µM (active)

target: Acetylcholinesterase (Homo sapiens) (UniProt P22303); test: Acetylcholinesterase (AChE) small molecule antagonists: enzyme-based qHTS assay (AID 1347397); conditions: Potency: AChE enzyme activity inhibition; series mostly up to 115 µM; further: nearly all actives have a fitted effect of over 55% in size
Summary of the method: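 Tox21 library chemicals are tested in qHTS format against recombinant human AChE. The enzyme, dispensed at 50 mU/mL, sits with compound for 30 min at room temperature. A DTNB–acetylthiocholine cocktail follows, and colour is read after 10 min.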

Row | Structure (SMILES) | Potency
36 | O=C(O)c1ccccc1C(=O)Nc1cccc2ccccc12 | inactive
37 | CNC(C)Cc1ccccc1OC (stereo not given) | inactive
38 | COC(=O)C(C)N(C(=O)Cc1ccccc1)c1c(C)cccc1C (stereo not given) | inactive
39 | CC(C)=CCOc1c2occc2cc2ccc(=O)oc12 | inactive
40 | CCCCNP(N)(N)=S | inactive
41 | COC(=O)C(Br)CBr (stereo not given) | inactive
42 | Cc1ccc2ccccc2c1 | inactive
43 | COC(C)(C)CCC[C@H](C)C/C=C/C(C)=C/C(=O)OC(C)C | inactive
44 | COC(N)=O | inactive
45 | CCCC(=O)Cl | inactive
46 | NC(=O)CI | inactive
47 | CCBr | inactive
48 | NNC(=O)c1cccnc1 | inactive
49 | Cc1cc(=O)[nH]o1 | inactive
50 | N#CCc1ccccc1 | inactive
51 | CC(Cl)Cl | inactive
52 | CCCN(CCCl)c1c([N+](=O)[O-])cc(C(F)(F)F)cc1[N+](=O)[O-] | inactive
53 | COc1cc(CC(C)N)cc2c1OCO2 (stereo not given) | inactive

Row | Structure (SMILES) | Potency
54 | CCOP(=O)(OCC)SCCSCC | 7.61 µM (active) and 20 µM (active)
55 | CCCCCCC#N | inactive
56 | CC(C)(C)C(O)C(Oc1ccc(Cl)cc1)n1cncn1 (stereo not given) | inactive
57 | NC(=O)C(Cl)(Cl)Cl | inactive
58 | Brc1ccc(Oc2ccccc2)cc1 | inactive
59 | CCOP(O)OCC | inactive
60 | Cc1ccc(N)cc1C | inactive
61 | O=C(NC(=O)c1c(F)cccc1F)Nc1cc(Cl)c(Oc2ncc(C(F)(F)F)cc2Cl)c(Cl)c1 | inactive
62 | CCCN(CC1CC1)c1c([N+](=O)[O-])cc(C(F)(F)F)cc1[N+](=O)[O-] | inactive
63 | C=CCC1([C@H](C)CCC)C(=O)NC(=O)NC1=O | inactive
64 | CCCCCCCCCCOC(=O)c1ccccc1C(=O)OCCCCCCCCCC | inactive
65 | O=NN1CCCCCC1 | inactive
66 | C=CCCl | inactive
67 | IC(I)=C(I)I | inactive
68 | CC1(C)[C@H](C=C(Cl)Cl)[C@@H]1C(=O)O[C@@H](C#N)c1cccc(Oc2ccccc2)c1 | inactive
69 | C=CC(=O)OC(C)(C)C | inactive
70 | CCOP(=S)(OCC)Oc1nc(Cl)c(Cl)cc1Cl | 79.9 µM (active)

target: Acetylcholinesterase (Homo sapiens) (UniProt P22303); test: Acetylcholinesterase (AChE) small molecule antagonists: fluorescence cell-based qHTS assay (AID 1347398); conditions: SH-SY5Y cells; Potency: AChE activity; series mostly up to 115 µM; further: nearly all actives have a fitted effect of over 50% in size
Summary of the method: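 Cellular AChE inhibition: SH-SY5Y cells treated with test chemical for 30 min at 37 C, then acetylthiocholine hydrolysis followed over 40 min at room temperature via thiocholine-reactive Thiolite Green fluorescence (490/520 nm).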

Row | Structure (SMILES) | Potency
71 | O=C(O)c1ccccc1C(=O)Nc1cccc2ccccc12 | inactive
72 | CNC(C)Cc1ccccc1OC (stereo not given) | inactive
73 | COC(=O)C(C)N(C(=O)Cc1ccccc1)c1c(C)cccc1C (stereo not given) | inactive
74 | CC(C)=CCOc1c2occc2cc2ccc(=O)oc12 | inactive
75 | CCCCNP(N)(N)=S | inactive
76 | COC(=O)C(Br)CBr (stereo not given) | inactive
77 | Cc1ccc2ccccc2c1 | inactive
78 | COC(C)(C)CCC[C@H](C)C/C=C/C(C)=C/C(=O)OC(C)C | inactive
79 | COC(N)=O | inactive
80 | CCCC(=O)Cl | inactive
81 | NC(=O)CI | inactive
82 | CCBr | inactive
83 | NNC(=O)c1cccnc1 | inactive
84 | Cc1cc(=O)[nH]o1 | inactive
85 | N#CCc1ccccc1 | inactive
86 | CC(Cl)Cl | inactive
87 | CCCN(CCCl)c1c([N+](=O)[O-])cc(C(F)(F)F)cc1[N+](=O)[O-] | inactive
88 | COc1cc(CC(C)N)cc2c1OCO2 (stereo not given) | inactive

Row | Structure (SMILES) | Potency
89 | CCOP(=O)(OCC)SCCSCC | 3.03 µM (active) and 10 µM (active)
90 | CCCCCCC#N | inactive
91 | CC(C)(C)C(O)C(Oc1ccc(Cl)cc1)n1cncn1 (stereo not given) | inactive
92 | NC(=O)C(Cl)(Cl)Cl | inactive
93 | Brc1ccc(Oc2ccccc2)cc1 | inactive
94 | CCOP(O)OCC | inactive
95 | Cc1ccc(N)cc1C | inactive
96 | O=C(NC(=O)c1c(F)cccc1F)Nc1cc(Cl)c(Oc2ncc(C(F)(F)F)cc2Cl)c(Cl)c1 | inactive
97 | CCCN(CC1CC1)c1c([N+](=O)[O-])cc(C(F)(F)F)cc1[N+](=O)[O-] | inactive
98 | C=CCC1([C@H](C)CCC)C(=O)NC(=O)NC1=O | inactive
99 | CCCCCCCCCCOC(=O)c1ccccc1C(=O)OCCCCCCCCCC | inactive
100 | O=NN1CCCCCC1 | inactive
101 | C=CCCl | inactive
102 | IC(I)=C(I)I | inactive
103 | CC1(C)[C@H](C=C(Cl)Cl)[C@@H]1C(=O)O[C@@H](C#N)c1cccc(Oc2ccccc2)c1 | inactive
104 | C=CC(=O)OC(C)(C)C | inactive
105 | CCOP(=S)(OCC)Oc1nc(Cl)c(Cl)cc1Cl | 35.7 µM (active) and 35.6 µM (active)
